CYP2C19 inhib: blockers of cytochrome P450 2C19 activity – biochemical, luminescence, ADME assay, primary screen. CYP2C19 Supersomes, luciferin-H EGE luminescence, 30 min. P33261. AID 778, 2007. 96,000 tested, 21% active. inhibition, % at 5 µM;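 active = CYP2C19 inhibition above a set limit at 5 µM in the primary screen, cut at about 50% in these data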;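 note: plate controls were negative control wells for no effect and 2.5 mM tranylcypromine positive control for full effect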
Measles CPE: compounds protecting cells from measles virus cytopathic effect, primary screen, measles RdRp inhibitor project, single point, MLSMR library, absorbance; Measles virus-infected cells, CPE protection; protection (pct of control), % at 4 µM; 140,000 tested, 1.5% active; in the data active = protection mostly above about 24%, no sharp cut-off; inactive = mostly below about 26%
CYP2C19 activ: human CYP2C19 activators, primary screen, biochemical, luminescence; 96,000 tested, under 10 active; activation factor at 5 µM; recombinant CYP2C19, luciferin-H EGE luminescence; hits give high values; 0 = fully inhibited enzyme, 1 = untreated enzyme; AID 1025, 2008; Cytochrome P450 2C19 (Homo sapiens), P33261;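 active = activation factor of at least 2 at 5 µM in the primary screen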;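 note: 0 = wells with 2.5 mM tranylcypromine and 1 = vehicle-only wells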
CYP2C9 activ: human CYP2C9 activators, primary screen, biochemical, luminescence | Cytochrome P450 2C9 (Homo sapiens), P11712 | recombinant CYP2C9, luciferin-H conversion; hits give high values; factor 1 = untreated enzyme, 0 = blocked | activation factor at 5 µM | 96,000 tested, 1.4% active;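 active = activation factor of 2 or more for CYP2C9 at a 5 µM dose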;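 note: 0 = sulfaphenazole-blocked wells and 1 = vehicle-only wells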
Target sequence (P11712 whole entry, looked up): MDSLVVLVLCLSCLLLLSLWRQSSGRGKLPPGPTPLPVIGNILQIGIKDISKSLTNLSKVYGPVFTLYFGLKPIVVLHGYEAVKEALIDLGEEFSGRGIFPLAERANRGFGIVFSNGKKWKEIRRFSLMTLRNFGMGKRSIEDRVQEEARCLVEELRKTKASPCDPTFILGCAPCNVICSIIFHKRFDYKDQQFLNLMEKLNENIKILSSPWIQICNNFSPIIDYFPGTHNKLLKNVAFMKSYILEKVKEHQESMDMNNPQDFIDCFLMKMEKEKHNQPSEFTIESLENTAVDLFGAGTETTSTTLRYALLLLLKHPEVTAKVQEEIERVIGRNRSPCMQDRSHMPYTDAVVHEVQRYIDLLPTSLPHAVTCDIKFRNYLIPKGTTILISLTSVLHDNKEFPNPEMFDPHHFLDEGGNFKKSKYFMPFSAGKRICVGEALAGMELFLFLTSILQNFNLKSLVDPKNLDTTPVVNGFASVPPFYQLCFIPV
CYP2C9 inhib: blockers of cytochrome P450 2C9 activity – biochemical, luminescence, ADME assay, primary screen. P11712. inhibition, % at 5 µM. 96,000 tested, 20% active. CYP2C9 Supersomes, luciferin-H conversion;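 active = blocking of liver enzyme CYP2C9 beyond about 50% at 5 µM, limit read from the data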
Starred values were filed as active, the others as inactive; . = not tested or not shown. A selection: hits, their analogues and other compounds. The true share with any hit is near 22%.

SMILES	CYP2C19 inhib	Measles CPE	CYP2C19 activ	CYP2C9 activ	CYP2C9 inhib
Cc1c(NC(=O)COC(=O)c2cc(-c3ccc(-c4ccccc4)cc3)nc3ccccc23)c(=O)n(-c2ccccc2)n1C	.	38*	.	.	.
CCOC(=O)C1CCN(C(=O)c2ccccc2Oc2ccccc2)CC1	85*	4	0.2	0.1	92*
O=C(CN(C(=O)CNS(=O)(=O)c1ccccc1)c1ccc2c(c1)OCCO2)NCc1ccco1	31	4	0.7	0.8	24
CCN1C(=O)c2cccc3c(S(=O)(=O)NCc4cccnc4)ccc1c23	2	11	1	0.8	20
CCCCC(=O)OCc1cn(-c2ccc(Cl)cc2)nn1	26	22	0.7	0.8	20
COc1cccc(OCC(=O)Nc2ccccc2NC(C)=O)c1	76*	21	0.2	1	-2
CCCOC(=O)c1ccc(NC(=O)CSC2=Nc3ccccc3C3CC=NN23)cc1 (stereo unspecified)	52*	5	0.5	0.2	80*
COc1ccccc1-c1nc(C#N)c(NCc2ccc(F)cc2)o1	76*	8	0.2	0.4	60*
CCCc1[nH]nc2c1C(c1ccc(OCCN3CCOCC3)c(OCC)c1)C(C#N)=C(N)O2 (stereo unspecified)	-4	2	1	0.7	27
CC(=O)c1ccc(OCC(O)Cn2nnc3ccccc32)cc1 (stereo unspecified)	76*	8	0.2	0.3	72*
CC(NC(=O)Cn1c(=O)oc2cc(S(=O)(=O)N3CCCC3)ccc21)c1ccccc1 (stereo unspecified)	5	11	0.9	0.1	90*
O=C(COC(=O)C1COc2ccccc2O1)NC1CCS(=O)(=O)C1 (stereo unspecified)	-9	16	1.1	1.1	-8
CCCCC(=O)Nc1cccc(-c2nc3ncccc3o2)c1	32	5	0.7	0.6	36
Cc1cc(-n2nnc3ccccc32)nc2ccccc12	34	31*	0.7	1.6	-59
Cc1ccc(-c2ccc(/C=N/n3cnnc3)o2)cc1Cl	64*	26	0.4	0.4	61*
O=C(Nc1cccc(S(=O)(=O)NC2=NCCCCC2)c1)c1cc(-c2ccccc2Cl)nc2ccccc12	.	1	.	.	.
CCOc1ccccc1N(C(=O)c1snc(C(N)=O)c1N)C(C(=O)NCCC(C)C)c1ccco1 (stereo unspecified)	40	4	0.6	0.5	50*
Cc1ccccc1N/C(SCc1ccc(Cl)cc1)=C(/C#N)C(=O)NCc1ccco1	85*	26	0.2	0.4	55*
O=C(O)CSc1nc2ccccc2[nH]1	-14	12	1.1	1.1	-8
CC1CCCCN1S(=O)(=O)c1ccccc1[N+](=O)[O-] (stereo unspecified)	.	8	.	.	.
O=C(Nc1ccc(Cc2ccncc2)cc1)C1CCC(N2C(=O)C3C4C=CC(C4)C3C2=O)CC1 (stereo unspecified)	96*	21	0	0	95*
CCc1cc(=O)oc2c(C)c(OCC(=O)N3CCCc4ccccc43)ccc12	66*	4	0.3	0.1	94*
O=C(NCC1CCCO1)C1CCCCN1S(=O)(=O)c1ccc(F)cc1 (stereo unspecified)	2	2	1	1.1	-6
COc1ccc(C(=O)c2ccc(OC)c(OC)c2)cc1	37	8	0.6	1.7	-65
CSc1cccc(NC(=O)CN(c2cc(C)ccc2C)S(C)(=O)=O)c1	85*	15	0.2	0.4	56*
SMILES	CYP2C19 inhib	Measles CPE	CYP2C19 activ	CYP2C9 activ	CYP2C9 inhib
Cc1ccccc1NC(=O)Cc1c(O)c2ccccc2[nH]c1=O	.	11	.	.	.
CCCC(=O)OCC(=O)Nc1ccc(OC(F)F)cc1	59*	26	0.4	0.5	47
Oc1ccccc1-c1cc(-c2ccc3c(c2)OCCO3)n[nH]1	21	31	0.8	0.7	27
CC1(C)CC(=O)C2=C(C1)N(c1ccc(F)cc1)C(=O)CC2c1ccsc1 (stereo unspecified)	63*	6	0.4	1	5
CCCc1cc2c(=O)c(-c3ccc4c(c3)OCCO4)coc2cc1OS(C)(=O)=O	.	4	.	.	.
O=C(CC1C(=O)NCCN1C(=S)Nc1ccccc1)Nc1ccc2c(c1)OCCO2 (stereo unspecified)	9	6	0.9	0.4	59*
CCCn1c(SC2C(=O)CC(C)(C)CC2=O)nc2c1c(=O)n(C)c(=O)n2C	-4	13	1	1	3
CCCCCCCCNC(=O)CCNC(=O)c1ccc(C(C)(C)C)cc1	55*	2	0.4	0.5	52*
CCCOc1ccc(C(=O)NCC(c2ccco2)N(C)C)cc1 (stereo unspecified)	.	5	.	.	.
COc1cc(CNn2nnnc2N)ccc1OCc1c(Cl)cccc1Cl	62*	8	0.4	0.8	19
CCS(=O)(=O)N1CCC(C(=O)NCc2ccccc2OC)CC1	-6	17	1.1	1.3	-35
Cc1cc(C(=O)COC(=O)C2=NNC(=O)CC2)c(C)n1-c1ccc(OC(F)F)cc1	30	3	0.7	0.7	27
COc1ccc(-c2ccc(-c3nnc(-c4cc(OC)ccc4OC)o3)cc2)cc1	38	2	0.6	0.9	5
COc1ccc(NC(=O)CCN2CCN(S(=O)(=O)c3cc(Cl)ccc3Cl)CC2)cc1	91*	10	0.1	0.8	15
COc1ccc(-c2noc(CCN3C(=O)c4ccccc4C3=O)n2)cc1OC	22	8	0.8	0.9	12
COc1cc(NC(=O)CCN2CCN(Cc3ccccc3)CC2)cc(OC)c1	4	19	1	1	2
C=C(C)C1CC=C(C)/C(=N/NC(=O)COc2ccccc2C)C1 (stereo unspecified)	.	14	.	.	.
O/N=C/c1cccn1-c1ccc(O)cc1	46	1	0.5	3*	-199
O=C(O)CSc1nnc(-c2ccncc2)n1-c1ccc(Cl)cc1	9	20	0.9	0.5	51*
CC(=O)Nc1ccc(S(=O)(=O)Nc2nc3ccccc3s2)cc1	33	26	0.7	0.4	62*
O=C(NCC(c1cccnc1)N1CCN(c2ccccc2)CC1)c1ccc2c(c1)OCO2 (stereo unspecified)	59*	5	0.4	0.2	76*
Cc1cc(C(=O)N2CCN(c3ccccc3)CC2)no1	30	.	0.7	0.9	10
CCNS(=O)(=O)c1ccc(NS(C)(=O)=O)cc1	-10	4	1.1	1	-3
COc1ccc(/C=N/NC(=O)C(=O)NCc2cccnc2)cc1OC	-6	7	1.1	1	-2
